Source: PubChem (NMMLSC)
In the library only some 2.9% were active in any assay of this set; here they are far more common.
MEKK2wt PB1 HTS: modulators of MEK5 binding to wildtype MEKK2, primary screen, biochemical, multiplex bead flow cytometry, Alexa488-MEK5; Mitogen-activated protein kinase kinase kinase 2 (Homo sapiens), Q9Y2U5; Alexa488-MEK5 binding to MEKK2 WT; actives lie on both sides; binding response (% of control), % at 10 µM; 290,000 compounds, 1.1% hits; AID 1531, 2009; in the data active = binding response below about 67% or above about 130%
GRK2 inh: compounds blocking aptamer binding on GRK2 – biochemical, human GRK2, bead flow cytometry, HTS, primary screen | Beta-adrenergic receptor kinase 1 (Homo sapiens), P25098 | FAM-aptamer displacement from GRK2 | inhibition of aptamer binding, % at 10 µM | 330,000 compounds, 0.59% hits;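 active = inhibition of aptamer binding above 40%, roughly 3 SD of noise, on plates passing a quality check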;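 also: median bead fluorescence of bound FAM aptamer so fluorescent compounds give negative values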
Target sequence (P25098 whole entry, looked up): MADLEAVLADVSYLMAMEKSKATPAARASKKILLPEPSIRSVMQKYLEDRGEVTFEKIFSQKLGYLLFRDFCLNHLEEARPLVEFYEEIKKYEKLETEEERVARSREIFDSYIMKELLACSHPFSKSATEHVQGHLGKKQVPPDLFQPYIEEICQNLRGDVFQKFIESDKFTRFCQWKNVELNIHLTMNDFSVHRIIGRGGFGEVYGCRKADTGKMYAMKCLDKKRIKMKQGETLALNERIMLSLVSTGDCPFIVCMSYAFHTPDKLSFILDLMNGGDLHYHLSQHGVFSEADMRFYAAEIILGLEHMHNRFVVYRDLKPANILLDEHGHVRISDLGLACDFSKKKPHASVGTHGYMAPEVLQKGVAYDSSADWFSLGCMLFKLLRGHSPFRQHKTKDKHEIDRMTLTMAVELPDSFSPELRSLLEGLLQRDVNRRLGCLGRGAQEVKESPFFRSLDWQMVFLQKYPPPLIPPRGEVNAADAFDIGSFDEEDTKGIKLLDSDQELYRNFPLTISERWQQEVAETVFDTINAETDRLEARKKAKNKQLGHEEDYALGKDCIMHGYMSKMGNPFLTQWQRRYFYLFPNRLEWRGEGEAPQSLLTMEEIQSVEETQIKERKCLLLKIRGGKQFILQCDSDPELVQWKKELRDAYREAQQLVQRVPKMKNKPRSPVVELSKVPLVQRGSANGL
MEKK2 mut-MEK5: MEK5 binding signal on mutant MEKK2 PB1, primary screen, biochemical, multiplex bead flow cytometry, Alexa488-MEK5 | Alexa488-MEK5 binding to MEKK2 mutant | percent response, % at 10 µM | 290,000 compounds, 0.35% hits | AID 1530, 2009; in the data active = percent response above about 24%, passing the limit was not always enough
MEKK3 PB1 HTS: modulators of MEKK3-MEK5 PB1 binding, primary screen, biochemical, wildtype MEKK3, multiplex bead flow cytometry, Alexa488-MEK5 | 290,000 compounds, 1.4% hits | AID 1529, 2009 | bead-based flow cytometry, Alexa488-MEK5 binding to MEKK3; actives lie on both sides; 0 = blocked by unlabeled MEK5, 100 = vehicle | Mitogen-activated protein kinase kinase kinase 3 (Homo sapiens), Q99759 | binding response (% of control), % at 10 µM;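 active = binding response more than 3 SD above or below the average of its plate-row segment, actives on both sides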;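 also: Alexa488 bead fluorescence after subtracting the streptavidin-only scavenger bead signal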
B2AR ag: beta2AR agonists driving receptor internalization, primary screen, cell-based, FAP fluorogen, flow cytometry. 340,000 compounds, 0.43% hits. response, % (concentration not given with the values). AID 504454, 2011. Am2.2-beta2AR cells. Beta-2 adrenergic receptor (Homo sapiens), P07550;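 active = response above a set limit, near 3 SD of response in nonfluorescent compounds, cut at about 42% in these data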
MEKK2wt confirm: modulators of MEK5 binding to wildtype MEKK2, confirmation, biochemical, single concentration, multiplex bead flow cytometry | 5,900 compounds, 2.4% hits | binding response (% of control), % at 10 µM | AID 1892, 2009 | shares compounds with MEKK3 PB1 HTS | Alexa488-MEK5 binding to MEKK2 WT; actives lie on both sides; in the data active = binding response below about 16% or above about 210%; inactive = in between
MEKK2mut confirm: mutant MEKK2 PB1-MEK5 binding signal retest – biochemical, single concentration, multiplex bead flow cytometry, confirmation; shares compounds with MEKK3 PB1 HTS; Alexa488-MEK5 binding to MEKK2 mutant; percent response, % at 10 µM; 5,900 compounds, 2% hits; in the data active = percent response mostly above about 71%, no sharp cut-off; inactive = mostly below about 38%;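 also: higher means compound restores mutant binding toward wildtype level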
MEKK3-MEK5 inh: MEKK3 wild-type PB1 binding to MEK5, inhibitors, confirmation, biochemical, bead multiplex flow cytometry, single concentration, wildtype; shares compounds with MEKK3 PB1 HTS; Alexa488-MEK5 binding to MEKK3; hits give low values; binding response (% of control), % at 10 µM; 5,900 compounds, 1.8% hits;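 active = binding response below 72% of control, or above a set upper limit, though filed actives all read lower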;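 also: 100% = DMSO only wells and 0% = binding blocked by excess unlabeled MEK5; lower values mean stronger disruption of MEK5 binding to MEKK3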
* marks the source's active call; other numbers are inactive results; / = no result shown; [ ] = another dose, or the depositor's remark.

SMILES	MEKK2wt PB1 HTS	GRK2 inh	MEKK2 mut-MEK5	MEKK3 PB1 HTS	B2AR ag	MEKK2wt confirm	MEKK2mut confirm	MEKK3-MEK5 inh
Cn1c(CNC(=O)CCNC(=O)c2ccccc2F)cc(=O)n(C)c1=O	104	0	0	102	3	/	/	/
COc1ccccc1N(CC(=O)NCc1ccccc1C)S(=O)(=O)c1ccc(C)cc1	102	2	-1	101	-1	/	/	/
Cc1cc(C)nc(SCc2cc(=O)c(OC(=O)c3ccc(Br)o3)co2)n1	109	3	1	128*	-4	100	-8	99
O=C(NC(=S)Nc1ccccc1Br)c1ccco1	99	1	-1	99	-14	/	/	/
CSc1cccc(NC(=S)N(CCCN2CCCC2)Cc2cccn2Cc2ccc(Cl)cc2)c1	270*	1	94*	113	33	245*	77*	111
C=CCc1cccc2cc(C(=O)Nc3ccc(CC(=O)O)cc3)c(=O)oc12	101	0	1	139*	-12	98	-1	102
COc1ccc(CCNC(=O)CNS(=O)(=O)c2ccc(Cl)cc2)cc1	/	1	/	/	4	/	/	/
CCN1CCN(c2cc(-c3ccccc3)nc3cc(-c4cccc(F)c4)nn23)CC1	146*	0	49*	122*	22	182	39	108
O=C(CSc1nc(-c2ccccc2)cs1)NCCN1C(=O)CSC1=O	112	1	4	111	-3	/	/	/
COC(=O)C1=C(C)NC(=O)NC1c1ccc(-c2ccc(Cl)cc2)o1 (configuration not stated)	4.0*[inhibitor]	1	-1	94	-3	108	6	108
C/C=C/c1ccc(OCCCCN(C)Cc2ccccc2)c(OC)c1	139*	0	7	107	3	120	9	100
Cc1c(NC(=O)CN2C(=O)NC(C)(c3ccccc3)C2=O)c(=O)n(-c2ccccc2)n1C (configuration not stated)	103	0	0	140*	-2	105	0	99
O=C(Nc1ccnn1C1CCN(C/C=C/c2ccccc2)CC1)c1ccccc1	119	0	10	104	1	/	/	/
C=CCn1cc(C(=O)OCC)c(=O)c2cc(F)c(F)cc21	91	3	-29	88	-4	/	/	/
Cc1ccccc1C(=O)N1CCC(C(=O)NN2C(=O)NC3(CCCCC3)C2=O)CC1	/	0	/	/	6	/	/	/
COC(=O)C1=C(NC(=O)c2ccccc2C)CCS1	54	0	-15	46*[inhibitor]	12	89	-30	92
Cc1noc(C)c1NC(=O)Nc1cccc2c1O[C@H](CN(C)C(=O)NC(C)C)[C@@H](C)CN([C@H](C)CO)C2=O	/	0	/	/	1	/	/	/
CC(C)[C@H](NC(N)=O)C(=O)Nc1cccc([N+](=O)[O-])c1	132	2	7	143*	2	108	2	106
O=C(NCc1ccco1)c1ccc(CS(=O)Cc2ccc(Cl)cc2)o1 (configuration not stated)	104	1	4	104	-2	/	/	/
O=C(O)c1ccc(N2C(=O)c3cccnc3C2=O)cc1	97	1	-4	98	-2	/	/	/
CC(C)(C)NCC(O)c1ccc(O)c(CO)c1 (configuration not stated)	111	/	4	104	/	/	/	/
CCOC(=O)Nc1c(C(=O)OC)[nH]c2cc(OC)ccc12	102	1	11	107	-5	/	/	/
CC(C)(C)NC(=O)C(c1ccncc1)N(C(=O)c1csnn1)c1cccc2ccccc12 (configuration not stated)	124	1	6	143*	-11	98	-21	98
O=C1CCCc2nc(NCc3ccco3)ncc21	111	4	24*	112	-7	101	0	98
